The supplement of paper PMC9334596
“And” between values parts separate entries of the source, which are not always exact repeats. Equal values may be shown once. Whole data set: some 5,300 compounds, median “PER2::LUC luminescence relative to vehicle control” near 0.96, cut for the highest 2% near 1.3. This excerpt belongs to a sample that is enriched for the highest values.

System: mPer2Luc MEF
Assay: PER2::LUC luminescence relative to vehicle control (fold of vehicle); higher = higher PER2::LUC reporter signal
Details: 10 µM
How it was run: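 Compounds from commercial libraries were added at 10 μM to 384-well plates seeded 48 h earlier with ~3000 mPer2Luc mouse embryonic fibroblasts per well. The cells were kept in DMEM with 10% FBS at 37 °C and 5% CO2. Luminescence was read with ONE-Glo 24 h and 30 h after treatment, then an alamarBlue viability assay was run. Values are PER2::LUC luminescence relative to vehicle control, as fold change.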

SMILES | PER2::LUC luminescence (time after treatment 24 h) | PER2::LUC luminescence (time after treatment 30 h)
NC[C@@H](O)c1ccc(O)c(O)c1 | 1.26 | 1.04
NC(=O)c1cccc(NC(=O)/C=C/c2c[nH]c3ccccc23)c1 | 1.08 | 1.06
Cc1cc2sc(NC(=O)Cc3ccccc3)nc2cc1Cl | 1.02 | 1.38
CCO[C@H]1CN(C2CCC(O)(c3ccc4c(c3)OCO4)CC2)C[C@@H]1NC(=O)CNC(=O)c1cccc(C(F)(F)F)c1 (some centres not stated) | 0.97 | 0.88
C[C@H](CCC(=O)NCC(=O)NCCS(=O)(=O)O)[C@H]1CC[C@H]2[C@@H]3[C@H](O)C[C@@H]4C[C@H](O)CC[C@]4(C)[C@H]3C[C@H](O)[C@]12C | 0.886 | 0.904
C[C@H]1CCN(C(=O)CC#N)C[C@H]1N(C)c1ncnc2[nH]ccc12 | 1 | 1.02
N/C(=N\C(=O)c1nc(Cl)c(N)nc1N)NCc1ccccc1 | 1.08 | 0.986
CCCN(CCc1cccs1)C1CCc2c(O)cccc2C1 (racemic) | 0.965 | 0.906
O=C(Nc1ncc([N+](=O)[O-])s1)c1ccc([N+](=O)[O-])c(Cl)c1 | 0.928 | 1.22
CCOCCOc1ccccc1C(N)=O | 0.861 | 1.09
C[C@@H]1C[C@H]2[C@@H]3C[C@H](F)C4=CC(=O)C(Cl)=C[C@]4(C)[C@@]3(F)[C@@H](O)C[C@]2(C)[C@@]1(O)C(=O)CO | 0.765 | 0.857
N[C@H](CC(=O)O)C(=O)O | 1.09 | 1.08
Cc1ccc(O)c(N=Nc2ccccc2)n1 | 1.05 | 0.998
CCCCOc1ccc(OCCCN2CCOCC2)cc1 | 1.12 | 1.18
CN(C/C=C/c1ccccc1)Cc1cccc2ccccc12 | 0.5 | 0.535
C[C@@H]1O[C@@H](O[C@H]2[C@H](Oc3cc(O)c4c(=O)c(O)c(-c5ccc(O)cc5)oc4c3)O[C@H](CO)[C@@H](O)[C@@H]2O)[C@H](O)[C@H](O)[C@H]1O | 1.24 | 0.968
CC1(C)S[C@@H]2[C@H](NC(=O)Cc3ccccc3)C(=O)N2[C@H]1C(=O)O | 1.06 and 1.17 | 1.72 and 0.949
CCCCN(CCCC)S(=O)(=O)c1ccc(C(=O)O)cc1 | 0.899 | 1.04
FC(F)(F)COB(OCC(F)(F)F)OCC(F)(F)F | 0.958 | 1

SMILES | PER2::LUC luminescence (time after treatment 24 h) | PER2::LUC luminescence (time after treatment 30 h)
CN(Cc1ccccc1)c1ccc2cc(C(=O)O)c(=O)oc2c1 | 1.06 | 0.948
Cc1c2c(c(O)c3c(O)cccc13)C(=O)O[C@@H]2[C@@H]1[C@H](O)C(=O)C(C(N)=O)=C(O)[C@H]1N(C)C [Alpha-APO-OXYTETRACYCLINE] | 0.979 | 0.958
CC(=O)c1ccc(S(=O)(=O)NC(=O)NC2CCCCC2)cc1 | 1.02 | 0.908
CCOc1ccc(-n2c(C(C)N(Cc3cccnc3)C(=O)Cc3ccc(OC(F)(F)F)cc3)nc3ncccc3c2=O)cc1 (configuration not stated) | 0.97 | 0.944
C[C@@H](NC(=O)c1cc(C(=O)N[C@@H](Cc2ccccc2)[C@H](O)CNC2CC2)cc(N(C)S(C)(=O)=O)c1)c1ccccc1 | 1.01 | 1.09
COc1cccc(NC(=O)/C=C/c2ccc(Cl)cc2)c1 | 1.39 | 1
COc1ccc2c(=O)c(OC)c(-c3ccccc3)oc2c1 | 0.767 | 0.809
CNC(=O)c1cc(Oc2ccc(NC(=O)c3cccc(C(F)(F)F)c3)cc2)ccn1 | 1.15 | 1.14
CCCCCCCCCCC1=C(C)C(=O)C(OC)=C(OC)C1=O | 1.02 | 0.992
Cc1oncc1C(=O)Nc1ccc(C(F)(F)F)cc1 | 1.35 | 1.82
O=c1c(O)c(-c2ccccc2)oc2cc(O)cc(O)c12 | 1.24 | 1.34
CC(C)NCC(O)COc1ccc(CC(N)=O)cc1 (configuration not stated) | 1.26 | 1.06
Nc1ccc(-c2ccc3ccccc3n2)cc1 | 1.74 | 1.29
FC(F)(F)c1cccc(-c2noc(-c3cc(-c4ccccc4)c(C(F)(F)F)s3)n2)c1 | 1.17 | 1.14
O=C1NC(=O)/C(=C/c2ccc3c(c2)OC(F)(F)O3)S1 | 1.31 and 1.12 | 1.42 and 1.06
Cc1cc2nc3c(=O)[nH]c(=O)nc-3n(C[C@H](O)[C@H](O)[C@H](O)COP(=O)(O)O)c2cc1C | 1.22 | 0.887
Oc1cc(O)cc(/C=C/c2ccc(O)c(O)c2)c1 | 1.15 | 1.09
O=c1cc(-c2ccc(O)cc2)oc2cc(O[C@@H]3O[C@H](CO)[C@@H](O)[C@H](O)[C@H]3O)cc(O)c12 | 1.22 | 1.43
Nc1ccc(C(=O)O)cc1 | 0.924 and 0.9 | 0.926 and 0.943

SMILES | PER2::LUC luminescence (time after treatment 24 h) | PER2::LUC luminescence (time after treatment 30 h)
O=C(Nc1ccc(C(=O)O)c(O)c1)c1ccccc1 | 1.03 | 1.13
C#CCN(Cc1cc2c(=O)n(C)c(CN3CCN(C)CC3)nc2cc1Cl)c1ccc(C(=O)NCc2cccnc2)cc1 | 0.621 | 0.565
O=C(O)c1cc(-c2ccccc2)nc2ccccc12 | 0.91 | 1.12
CCC[C@@H]1C[C@@H](C(=O)N[C@@H]([C@H]2O[C@H](SC)[C@H](OP(=O)(O)O)[C@@H](O)[C@H]2O)[C@H](C)Cl)N(C)C1 | 1.07 | 1.01
O=S(=O)(O)c1cc(N=C=S)ccc1/C=C/c1ccc(N=C=S)cc1S(=O)(=O)O | 0.832 | 0.684
NC(=O)C[n+]1cccc(C(=O)O)c1 | 1.18 | 1.08
c1ccc(Cc2nc3ccccc3[nH]2)cc1 | 1.17 | 0.971
O=c1c(O)c(-c2ccc(O)c(O)c2)oc2cc(O)cc(O)c12 | 0.939 and 0.842 | 0.934 and 1
O=C([O-])CN1CCN(CC(=O)[O-])CCN([C@H](CO)[C@H](O)CO)CCN(CC(=O)[O-])CC1.[Gd+3] (racemic) | 1.03 | 1.04
COc1cnc(NS(=O)(=O)c2ccc(N)cc2)nc1 | 0.926 | 1
FC(F)(F)c1ccc(CNc2ccc(Cc3c[nH]c4ncc(Cl)cc34)cn2)cc1 | 0.83 | 0.83
C=CCO/N=C1\c2ccccc2-c2nc(C#N)c(C#N)nc21 | 0.778 | 0.699
CC(=O)OC/C=C(C)/C=C/C=C(C)/C=C/C1=C(C)CCCC1(C)C | 0.964 | 0.832
COc1ccc(C2C(=O)c3ccccc3C2=O)cc1 | 1.08 | 1.36
CC(C)C[C@H](NC(=O)[C@H](CCC(N)=O)NC(=O)[C@H](CCCCN)NC(=O)[C@H](CCC(N)=O)NC(=O)[C@@H](N)CCC(=O)O)C(=O)N[C@@H](CCC(N)=O)C(=O)O | 1.03 | 0.938
COc1ccc2[nH]cc(CCNC(=O)C3CC3)c2c1 | 0.901 | 0.938
COc1ccnc(C[S+]([O-])c2nc3cc(OC(F)F)ccc3[nH]2)c1OC (configuration not stated) | 0.944 and 1.32 | 1.01 and 0.991
CC12CCC3c4ccc(O)cc4CCC3C1CCC2O (configuration not stated) | 0.721 | 0.751
